Source: PubChem BioAssay (National Center for Advancing Translational Sciences (NCATS))
3T3 cytotox: NIH 3T3 cell cytotoxicity; NIH 3T3 viability, CellTiter-Glo ATP luminescence, 48-72 h; Potency, µM (doses to about 96.7 µM), for inactives: at the highest dose activity change, negative = cytotoxicity, usual class: inhibitors; 94,000 compounds, 4.3% hits; AID 1345082; further: nearly all actives have a fitted effect of over 55% in size
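Viability of NIH 3T3 cells after 48 or 72 hr compound treatment at 37 °C was assessed by CellTiter-Glo, with luminescence imaged following a 10 min room-temperature step.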
NPR1 antag: antagonists of human natriuretic peptide receptor Npr1 | P16066 | HEK293 hNpr1 GloSensor cGMP, ANP-stimulated luminescence | Potency, µM (series often up to 46.3 µM), for inactives: top-dose activity change, negative = inhibition, hits mostly inhibitors | 76,000 compounds, 1.6% hits | AID 1347048; calls by dose curve; further: nearly all actives have a fitted effect of over 60% in size
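HEK293 cells stably expressing human Npr1 and cGMP GloSensor pGS-40F, loaded 2 h with 2% GloSensor reagent, given compound 30 min at room temperature. Luminescence read before and 20 min after 0.1 nM hNppA.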
HEK cytotox: HEK 293 cell cytotoxicity | HEK 293 viability, ATP luminescence (CellTiter-Glo), 48-72 h | Potency, µM (series often up to 115 µM), for inactives: at the top dose activity change, negative = cytotoxicity, usual class: inhibitors | 94,000 compounds, 6.6% hits | AID 1345083; further: nearly all actives have a fitted effect of over 60% in size
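Pintool-delivered compounds were incubated with HEK 293 cells (250 cells/well) at 37 degree Celsius for 48 or 72 hr. ATP-dependent luminescence (CellTiter-Glo) then reported remaining viable cells.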
FLuc inh: inhibitors of firefly (Photinus pyralis) luciferase; P08659; purified P. pyralis luciferase, luminescence, biochemical; AID 1347043; 76,000 compounds, 2.5% hits; Potency, µM (doses to about 115 µM), usual class: inhibitors; further: nearly all actives have a fitted effect of over 65% in size
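Luminescence read by CCD imager after adding enzyme (10nM final) to wells holding compound, titrated in qHTS. Substrates 10uM each D-luciferin and ATP; buffer 50mM Tris acetate pH 7.5, 10mM Mg acetate, Tween-20, BSA.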
Numbers without * were called inactive; i = inactive; ? = inconclusive; / = no result shown; [ ] = remark or other dose. An excerpt weighted towards active compounds, which were near 11% of everything screened. Unless noted, the call rests on the fitted dose curve; in most records, active means well fitted curve in the direction sought with a large enough effect; inconclusive means small, poorly fitted or top-dose-only effect, or another doubt; inactive means no such curve, though single readings can be large; an effect the other way counts as inactive or inconclusive. On the % scale 0 is the no-effect control and ±100 the full control effect; potency means the concentration at half of the fitted maximal effect.

SMILES	3T3 cytotox	NPR1 antag	HEK cytotox	FLuc inh
Cn1ccc(C(=O)N2CCC3(CC2)OC(=O)N(Cc2ccccc2F)C3(C)c2ccccc2)n1 (centres undefined)	?	-1%	-11%	i
COCCCNC(=O)CNC(=O)c1ccc(-c2cnc3ccccc3c2)cc1	-40%	/	79µM*	/
Cc1nn(-c2ccc(C(F)(F)F)cc2)c(C)c1[C@@H]1C=C[C@@H](NC(=O)c2cccnc2)C1	28µM*	-26%[70.6 µM]	?	?
COc1ccc(-c2cnc3[nH]cc(CC(N)=O)c3c2)cc1OC	10µM*	-2%[70.6 µM]	?	i
Cc1noc2c(-c3cccnc3)cc(-c3cccc(C(F)(F)F)c3)nc12	?	-17%[70.6 µM]	?	i
CCCOc1ccccc1C(C)Nc1nc(-c2cccnc2)nc2c1CNC2 (centres undefined)	?	-29%	79µM*	i
c1csc(-c2nc3nccc(-c4ccsc4)n3n2)c1	?	1%	?	i
COc1ccc(CN2Cc3[nH]nc(-c4ccnn4C)c3CC2=O)cc1	?	-17%[70.6 µM]	112µM*	i
COc1cccc(CN2C(=O)CCCCC2C(=O)N2CCN(c3ncccn3)CC2)c1 (centres undefined)	-6%	/	1%	/
O=[S+]([O-])(NCC1CN(Cc2ccc3[nH]ccc3c2)CC12CN(c1ccccc1)C2)c1ccccc1 (centres undefined)	22µM*	3%	22µM*	i
CCC(C(=O)N1CCCN(c2cc(-c3ccc(OC)cc3)[nH]n2)CC1)c1ccccc1 (centres undefined)	?	-2%	40µM*	i
COc1ccc(CN2CCOc3nc(-c4cc(F)cc(F)c4)ncc3C2=O)cc1	?	-24%[70.6 µM]	?	i
Cc1nn2c(c1-c1ccccc1OCc1ccccc1)N(C(=O)CN1CCOCC1)CCC2	?	-19%	-5%	i
CC1=C(C(=O)NC(C)(C)C)C(c2ccc(Cl)cc2)N2C(CC(=O)N3CCCC3)=CSC2=N1 (centres undefined)	45µM*	-17%	?	i
Cc1nc(CCC(=O)NCc2cc(Cl)cc3c(C)c(-c4ccccc4)[nH]c23)n[nH]1	?	-1%	?	32µM*
COCc1ccc2c(c1)c(OC(C)(C)C(=O)N1CC(O)C1)nn2Cc1cccnc1	79µM*	2%[70.6 µM]	2%[172 µM]	i
COc1ccc(S(=O)(=O)NC[C@@H]2C=C(C)[C@H](CC(=O)N(C)Cc3cccnc3)C[C@H]2C(C)C)cc1	10µM*	-12%	?	i
N#Cc1cccc(CN2CCc3nc(C(=O)NCc4ccncc4)oc3CC2)c1	-26%[138 µM]	-26%[70.6 µM]	?	i
Cc1nn(-c2ccccc2)c2c1C(C)N(C1CCN(C(=O)c3cccc(Cl)c3)C1)C2=O (centres undefined)	32µM*	/	22µM*	/
CCc1nc2c(c(-c3ccc(Cl)cc3)n1)CCN(Cc1cccn1C)CC2	?	0%	?	i
Cc1nccn1C(C)C(=O)NCc1cccnc1N(C)Cc1ccccc1 (centres undefined)	-15%	-5%	-21%	i
COc1ccc(C2NC(=O)N(CC(=O)N3CCCCCC3)C3=C2C(=O)OC3)cc1 (centres undefined)	i	3%	2%	i
Cc1onc(C(=O)N2CCCCCCNC(=O)[C@@H]3CCCC[C@@H]32)c1Cn1cccn1	-10%	-16%	i	i
O=C(N[C@@H]1CN(Cc2ccccn2)CCC[C@H]1O)c1ccc(OCc2ccccc2)cc1	?	-10%[70.6 µM]	89µM*	i
O=C(c1ccc2oc(-c3ccccn3)nc2c1)N1CCOCC1	?	/	-26%[172 µM]	/
SMILES	3T3 cytotox	NPR1 antag	HEK cytotox	FLuc inh
Cn1c2c(c3cc(F)ccc31)CN(C(=O)Nc1ccc(Cl)cc1)CC2	28µM*	-15%	?	25µM*
COc1ccc(-c2cn3c(n2)CO[C@@H](CNC(=O)c2ccccc2OC)C3)cc1	-7%[138 µM]	-30%[70.6 µM]	71µM*	?
COc1ccccc1OCCNC(=O)C1CCN(c2cc(C(F)(F)F)ncn2)CC1	?	?	-25%	i
Cc1ccc(C(=O)N2CCN(c3nnc4cccc(C)n34)CC2)cc1C	-17%	5%	-18%	i
C[C@@H]1C(=O)O[C@H]2[C@H]1CC[C@@]1(C)Cc3sc(NC(=O)CCC(=O)O)nc3[C@@H](C)[C@H]21	-4%[174 µM]	-17%[70.6 µM]	1%[172 µM]	?
COc1ccc(CN2Cc3[nH]nc(-c4cccnc4OC)c3CC2=O)cc1	?	1%[70.6 µM]	71µM*	i
CCOc1cc(C(=O)NC2CCN(c3cc(-c4ccc(F)cc4)[nH]n3)C2)cc(OCC)c1OCC (centres undefined)	25µM*	1%	35µM*	i
O=C(Nc1cccn2nc(C3CCC3)nc12)c1ccccn1	8.9µM*	-20%	?	i
O=C(NC1CCCN(c2cc(-c3ccc(F)cc3)[nH]n2)C1)c1ccc(F)c(F)c1 (centres undefined)	?	-28%	45µM*	i
O=C1[C@@H]2C[C@@H](CN2Cc2ccccc2)Oc2ccccc2N1CC1CC1	?	-2%[70.6 µM]	?	i
CCN1C[C@H]2COc3cc(OC)ccc3[C@H]2N(C(=O)c2ccccc2OC)CCC1=O	?	/	-15%	/
COc1cccc(C(=O)NC2CCN(c3nccc(Nc4ccc(C)cc4)n3)CC2)c1	40µM*	/	?	/
CNc1ccc(C)cc1C(=O)N1CCC2(CCCN(C)CC2)CC1	-13%	-1%	-28%	i
O=C(c1ccccc1F)N1CCC2(CC1)CC(c1cccc(C(F)(F)F)c1)=NO2	?	/	40µM*	/
O=C1CO[C@H]2CCN(Cc3ccccc3O)CC[C@@H]2N1c1ccccc1	?	-1%[70.6 µM]	-20%[172 µM]	i
CC(C)Cc1cc(CNc2nccc(-c3cc(C(=O)O)ccn3)n2)no1	-1%	0%	-3%	?
O=c1n(CCN2CCC(N[S+](=O)([O-])c3cccs3)C2)nc2n1CCCC2 (centres undefined)	-5%	/	-5%	/
CCOc1cc(=O)n2c(c1C(=O)Nc1ccc(CC)cc1)CCCC2	-17%	-2%	-22%	?
O=C(NC1CCN(c2ccc3nnc(-c4ccccc4)n3n2)CC1)c1cccc(C(F)(F)F)c1	-36%	/	-47%	/
O=C(Nc1cccnc1)c1nnn2c1CN(Cc1ccccc1F)C(=O)CC2	100µM*	0%[70.6 µM]	-1%[172 µM]	i
CCc1cccc(NC(=O)Cn2c(-c3cccc(Cl)c3)nc(C)c(CCO)c2=O)c1	?	-5%	40µM*	i
CSc1cccc(NC(=O)Cn2c(-c3ccc(F)cc3)nc(C)c(CCO)c2=O)c1	?	-17%	32µM*	i
CN(Cc1cc(C[C@@H]2C[C@H](NCc3ccccn3)C2(C)C)no1)c1ccccc1	79µM*	-14%[70.6 µM]	56µM*	i
COCCCNC(=O)N1CCC(n2c(C)cnc2C2CCOCC2)CC1	i	/	-2%	/
C=CCN(Cc1ccc(C#N)cc1)Cc1cccnc1	?	-1%	?	i
CC(C)CNC(=O)C1CCN(C(=O)c2ncn3c2COC(c2ccc(F)cc2)C3)CC1 (centres undefined)	i	-1%	7%	?
CC(=O)N(C1CCOCC1)C1CCN(C(=O)c2ccc(C)s2)CC1	-21%	/	-16%	/
